# Test results: paper PMC7862700, “An all-to-all approach to the identification of sequence-specific readers for epigenetic DNA modifications on cytosine”
# Experiments:
# Assay in all cases: DAPPL (digital affinity profiling via proximity ligation, sequencing); 10 mM Tris-HCl pH 7.5, 50 mM NaCl, 1 mM DTT, 4% glycerol, room temperature, 30 min; GST-TFs on glutathione beads, 16-mer random dsDNA library, 0.1% formaldehyde crosslink after washing; high values mean tight binding
# FLI1 = molecular target: T1, FLI1 (Homo sapiens, UniProt Q01543 1-452); details: protein: recombinant; tags: N-terminal GST; dsDNA, one strand shown
# T1 sequence: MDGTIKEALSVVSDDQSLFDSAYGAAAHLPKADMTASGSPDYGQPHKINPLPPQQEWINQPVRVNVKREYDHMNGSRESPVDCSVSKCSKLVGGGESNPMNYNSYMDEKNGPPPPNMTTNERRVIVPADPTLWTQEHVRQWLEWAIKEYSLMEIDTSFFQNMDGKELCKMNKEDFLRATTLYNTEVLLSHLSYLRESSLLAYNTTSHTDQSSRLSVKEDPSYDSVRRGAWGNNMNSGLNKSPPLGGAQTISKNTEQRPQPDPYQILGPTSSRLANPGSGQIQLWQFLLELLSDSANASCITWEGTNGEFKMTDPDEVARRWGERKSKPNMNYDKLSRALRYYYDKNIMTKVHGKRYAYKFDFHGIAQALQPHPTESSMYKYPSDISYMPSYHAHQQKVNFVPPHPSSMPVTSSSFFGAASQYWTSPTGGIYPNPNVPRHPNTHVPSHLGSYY
# Method in brief: (§1)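 After expression in yeast as GST fusions, human transcription factors were bound to glutathione beads, DNA-barcoded and mixed with a tag-only sample. The pools were incubated with 200 nmole of a 16-mer random double-stranded DNA library in Tris/NaCl/DTT/glycerol buffer (30 min, room temperature), washed and crosslinked with 0.1% formaldehyde. Proximity ligation with BsaI/T4 ligase ran for 1 h at 37 °C, before PCR amplification and sequencing on an Illumina NextSeq500. Binding signal is a hexamer's read frequency for a factor divided by its frequency for the tag-only sample.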
# ELK1 = molecular target: T2, ELK1 (Homo sapiens, UniProt P19419 1-428); details: protein: recombinant; tags: N-terminal GST; dsDNA, one strand shown
# T2 sequence: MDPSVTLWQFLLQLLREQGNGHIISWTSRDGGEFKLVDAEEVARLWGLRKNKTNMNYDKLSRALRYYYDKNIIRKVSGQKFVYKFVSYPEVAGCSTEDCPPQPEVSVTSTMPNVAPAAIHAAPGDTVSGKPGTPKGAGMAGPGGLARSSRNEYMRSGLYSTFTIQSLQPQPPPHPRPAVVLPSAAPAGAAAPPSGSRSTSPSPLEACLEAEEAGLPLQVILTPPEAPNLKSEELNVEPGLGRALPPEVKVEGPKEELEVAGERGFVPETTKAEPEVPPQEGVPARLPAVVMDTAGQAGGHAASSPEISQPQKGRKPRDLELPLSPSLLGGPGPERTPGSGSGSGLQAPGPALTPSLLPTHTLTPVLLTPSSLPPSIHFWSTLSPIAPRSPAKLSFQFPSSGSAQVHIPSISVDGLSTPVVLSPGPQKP
# Method in brief: as §1
# GABPA = molecular target: T3, GABPA (Homo sapiens, UniProt Q06546 1-454); details: protein: recombinant; tags: N-terminal GST; dsDNA, one strand shown
# T3 sequence: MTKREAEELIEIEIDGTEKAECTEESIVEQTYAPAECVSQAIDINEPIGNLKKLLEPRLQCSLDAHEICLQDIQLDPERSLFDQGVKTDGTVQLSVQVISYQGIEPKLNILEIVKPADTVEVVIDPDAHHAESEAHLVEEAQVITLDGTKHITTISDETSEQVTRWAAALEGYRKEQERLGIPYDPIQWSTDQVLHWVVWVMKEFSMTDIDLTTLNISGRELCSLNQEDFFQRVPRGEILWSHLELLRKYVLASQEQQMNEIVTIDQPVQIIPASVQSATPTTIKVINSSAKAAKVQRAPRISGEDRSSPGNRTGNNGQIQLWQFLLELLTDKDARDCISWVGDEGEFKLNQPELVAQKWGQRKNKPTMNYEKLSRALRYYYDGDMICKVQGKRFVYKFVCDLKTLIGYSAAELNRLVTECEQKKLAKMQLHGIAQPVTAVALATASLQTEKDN
# Method in brief: as §1
# ERG = molecular target: T4, ERG (Homo sapiens, UniProt P11308 1-479); details: protein: recombinant; tags: N-terminal GST; dsDNA, one strand shown
# T4 sequence: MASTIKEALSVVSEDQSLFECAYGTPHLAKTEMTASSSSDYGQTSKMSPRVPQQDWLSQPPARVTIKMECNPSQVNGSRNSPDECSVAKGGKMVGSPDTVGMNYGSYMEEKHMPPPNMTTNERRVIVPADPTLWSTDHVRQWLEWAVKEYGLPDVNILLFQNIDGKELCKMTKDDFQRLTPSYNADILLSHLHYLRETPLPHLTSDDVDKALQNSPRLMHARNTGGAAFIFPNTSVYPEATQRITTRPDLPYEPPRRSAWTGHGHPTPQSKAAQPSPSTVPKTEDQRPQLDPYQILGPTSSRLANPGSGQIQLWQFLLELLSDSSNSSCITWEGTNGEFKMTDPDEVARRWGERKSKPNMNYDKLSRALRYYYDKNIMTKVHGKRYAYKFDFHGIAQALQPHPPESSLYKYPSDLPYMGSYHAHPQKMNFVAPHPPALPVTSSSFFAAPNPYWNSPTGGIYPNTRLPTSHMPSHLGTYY
# Method in brief: as §1
# ELF1 = ELF1 (Homo sapiens, UniProt P32519 1-619); details: protein: recombinant; tags: N-terminal GST; dsDNA, one strand shown
# Sequence of ELF1 (P32519 whole entry): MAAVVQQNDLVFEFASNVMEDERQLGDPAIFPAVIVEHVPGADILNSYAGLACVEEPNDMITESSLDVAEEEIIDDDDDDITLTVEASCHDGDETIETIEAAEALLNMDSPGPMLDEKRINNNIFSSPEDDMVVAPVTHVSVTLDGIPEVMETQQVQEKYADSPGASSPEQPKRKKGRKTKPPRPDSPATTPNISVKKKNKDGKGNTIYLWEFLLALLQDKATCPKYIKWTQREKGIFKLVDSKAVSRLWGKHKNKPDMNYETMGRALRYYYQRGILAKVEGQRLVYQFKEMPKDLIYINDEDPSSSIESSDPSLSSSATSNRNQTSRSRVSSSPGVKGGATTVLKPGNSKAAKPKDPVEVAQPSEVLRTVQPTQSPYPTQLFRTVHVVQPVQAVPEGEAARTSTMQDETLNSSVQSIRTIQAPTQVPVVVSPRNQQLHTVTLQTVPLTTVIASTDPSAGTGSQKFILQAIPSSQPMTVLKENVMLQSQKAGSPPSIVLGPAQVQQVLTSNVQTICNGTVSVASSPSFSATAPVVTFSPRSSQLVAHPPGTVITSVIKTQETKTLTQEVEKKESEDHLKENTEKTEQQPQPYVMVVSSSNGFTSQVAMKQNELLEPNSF
# Method in brief: as §1
# EHF = molecular target: T5, EHF (Homo sapiens, UniProt Q9NZC4 1-300); details: protein: recombinant; tags: N-terminal GST; dsDNA, one strand shown
# T5 sequence: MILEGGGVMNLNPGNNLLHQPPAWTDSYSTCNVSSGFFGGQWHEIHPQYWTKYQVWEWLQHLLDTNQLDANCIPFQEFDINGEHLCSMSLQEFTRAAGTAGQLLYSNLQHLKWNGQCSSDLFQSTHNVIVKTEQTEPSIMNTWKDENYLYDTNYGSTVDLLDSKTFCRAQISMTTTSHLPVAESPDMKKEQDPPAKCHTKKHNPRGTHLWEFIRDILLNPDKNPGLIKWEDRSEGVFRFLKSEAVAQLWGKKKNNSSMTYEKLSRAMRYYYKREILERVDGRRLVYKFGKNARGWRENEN
# Method in brief: as §1
# SPI1 = SPI1 (Homo sapiens, UniProt P17947 1-270); details: protein: recombinant; tags: N-terminal GST; dsDNA, one strand shown
# Method in brief: as §1
# SPIB = SPIB (Homo sapiens, UniProt Q01892 1-262); details: protein: recombinant; tags: N-terminal GST; dsDNA, one strand shown
# Sequence of SPIB (Q01892 whole entry): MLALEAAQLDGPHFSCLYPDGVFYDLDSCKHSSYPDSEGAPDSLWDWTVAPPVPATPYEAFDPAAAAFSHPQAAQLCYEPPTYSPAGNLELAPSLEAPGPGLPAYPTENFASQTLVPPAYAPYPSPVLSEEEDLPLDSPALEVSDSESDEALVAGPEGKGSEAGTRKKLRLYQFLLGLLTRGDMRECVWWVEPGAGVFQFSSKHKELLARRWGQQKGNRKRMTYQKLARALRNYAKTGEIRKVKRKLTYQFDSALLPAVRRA
# Method in brief: as §1
# ELK3 = molecular target: T6, ELK3 (Homo sapiens, UniProt P41970 1-407); details: protein: recombinant; tags: N-terminal GST; dsDNA, one strand shown
# T6 sequence: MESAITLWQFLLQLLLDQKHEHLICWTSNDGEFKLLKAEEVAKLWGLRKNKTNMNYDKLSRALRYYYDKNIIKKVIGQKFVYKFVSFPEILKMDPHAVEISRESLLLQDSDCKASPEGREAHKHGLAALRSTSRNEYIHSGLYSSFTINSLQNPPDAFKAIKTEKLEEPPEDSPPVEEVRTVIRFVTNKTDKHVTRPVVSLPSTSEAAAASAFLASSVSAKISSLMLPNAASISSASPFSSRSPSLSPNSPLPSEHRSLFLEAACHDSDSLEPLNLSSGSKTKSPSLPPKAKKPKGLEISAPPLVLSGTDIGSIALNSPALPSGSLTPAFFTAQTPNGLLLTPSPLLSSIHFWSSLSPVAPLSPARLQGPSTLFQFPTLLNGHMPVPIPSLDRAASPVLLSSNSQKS
# Method in brief: as §1
# FEV = molecular target: T7, FEV (Homo sapiens, UniProt Q99581 1-238); details: protein: recombinant; tags: N-terminal GST; dsDNA, one strand shown
# T7 sequence: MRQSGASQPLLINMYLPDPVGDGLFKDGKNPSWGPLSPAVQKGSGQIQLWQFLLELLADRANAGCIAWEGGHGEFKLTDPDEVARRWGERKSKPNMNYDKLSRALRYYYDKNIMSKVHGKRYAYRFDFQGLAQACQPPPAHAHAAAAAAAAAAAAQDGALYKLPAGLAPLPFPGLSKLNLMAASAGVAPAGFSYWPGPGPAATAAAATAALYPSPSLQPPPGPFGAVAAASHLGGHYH
# Method in brief: as §1
# ETV5 = ETV5 (Homo sapiens, UniProt P41161 1-510); details: protein: recombinant; tags: N-terminal GST; dsDNA, one strand shown
# Sequence of ETV5 (P41161 whole entry): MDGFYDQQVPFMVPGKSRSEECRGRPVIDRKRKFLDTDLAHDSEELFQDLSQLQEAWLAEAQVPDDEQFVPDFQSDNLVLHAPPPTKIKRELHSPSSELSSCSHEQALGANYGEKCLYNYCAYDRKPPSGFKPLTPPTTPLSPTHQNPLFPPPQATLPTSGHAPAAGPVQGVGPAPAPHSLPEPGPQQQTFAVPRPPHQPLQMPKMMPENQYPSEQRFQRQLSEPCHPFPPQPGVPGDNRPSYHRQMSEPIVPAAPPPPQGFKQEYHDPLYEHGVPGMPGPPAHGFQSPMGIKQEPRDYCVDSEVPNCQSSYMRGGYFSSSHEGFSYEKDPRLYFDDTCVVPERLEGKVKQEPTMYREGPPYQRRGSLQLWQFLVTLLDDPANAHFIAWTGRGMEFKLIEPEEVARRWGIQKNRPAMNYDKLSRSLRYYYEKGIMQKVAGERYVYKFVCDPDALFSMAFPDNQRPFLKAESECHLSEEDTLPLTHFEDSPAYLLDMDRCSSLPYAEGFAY
# Method in brief: as §1
# HSF1 = HSF1 (Homo sapiens, UniProt Q00613 1-529); details: protein: recombinant; tags: N-terminal GST; chain copies: 3; dsDNA, one strand shown
# Sequence of HSF1 (Q00613 whole entry): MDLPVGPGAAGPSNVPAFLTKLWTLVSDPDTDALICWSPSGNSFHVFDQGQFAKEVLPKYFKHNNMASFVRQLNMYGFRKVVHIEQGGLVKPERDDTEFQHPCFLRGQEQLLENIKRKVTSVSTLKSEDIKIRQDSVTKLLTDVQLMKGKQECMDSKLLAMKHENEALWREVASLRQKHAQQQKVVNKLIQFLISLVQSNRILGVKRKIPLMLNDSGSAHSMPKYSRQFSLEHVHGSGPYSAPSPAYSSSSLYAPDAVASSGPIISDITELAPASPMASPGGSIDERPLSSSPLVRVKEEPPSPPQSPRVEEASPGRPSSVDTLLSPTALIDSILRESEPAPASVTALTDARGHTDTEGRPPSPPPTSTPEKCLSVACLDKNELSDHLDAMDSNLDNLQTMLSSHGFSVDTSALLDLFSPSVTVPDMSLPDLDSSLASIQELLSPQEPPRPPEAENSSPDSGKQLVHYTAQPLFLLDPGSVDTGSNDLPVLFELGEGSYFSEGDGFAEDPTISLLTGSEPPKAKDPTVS
# Method in brief: as §1
# SPIC = molecular target: T8, SPIC (Homo sapiens, UniProt Q8N5J4 1-248); details: protein: recombinant; tags: N-terminal GST; dsDNA, one strand shown
# T8 sequence: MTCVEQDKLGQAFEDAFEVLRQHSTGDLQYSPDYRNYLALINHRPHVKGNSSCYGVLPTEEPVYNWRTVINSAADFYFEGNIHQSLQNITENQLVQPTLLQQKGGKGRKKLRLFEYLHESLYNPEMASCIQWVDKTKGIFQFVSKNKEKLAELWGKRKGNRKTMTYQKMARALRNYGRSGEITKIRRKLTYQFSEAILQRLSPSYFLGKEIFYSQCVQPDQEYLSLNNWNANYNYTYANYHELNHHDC
# Method in brief: as §1
# ELF4 = ELF4 (Homo sapiens, UniProt Q99607 1-663); details: protein: recombinant; tags: N-terminal GST; dsDNA, one strand shown
# Sequence of ELF4 (Q99607 whole entry): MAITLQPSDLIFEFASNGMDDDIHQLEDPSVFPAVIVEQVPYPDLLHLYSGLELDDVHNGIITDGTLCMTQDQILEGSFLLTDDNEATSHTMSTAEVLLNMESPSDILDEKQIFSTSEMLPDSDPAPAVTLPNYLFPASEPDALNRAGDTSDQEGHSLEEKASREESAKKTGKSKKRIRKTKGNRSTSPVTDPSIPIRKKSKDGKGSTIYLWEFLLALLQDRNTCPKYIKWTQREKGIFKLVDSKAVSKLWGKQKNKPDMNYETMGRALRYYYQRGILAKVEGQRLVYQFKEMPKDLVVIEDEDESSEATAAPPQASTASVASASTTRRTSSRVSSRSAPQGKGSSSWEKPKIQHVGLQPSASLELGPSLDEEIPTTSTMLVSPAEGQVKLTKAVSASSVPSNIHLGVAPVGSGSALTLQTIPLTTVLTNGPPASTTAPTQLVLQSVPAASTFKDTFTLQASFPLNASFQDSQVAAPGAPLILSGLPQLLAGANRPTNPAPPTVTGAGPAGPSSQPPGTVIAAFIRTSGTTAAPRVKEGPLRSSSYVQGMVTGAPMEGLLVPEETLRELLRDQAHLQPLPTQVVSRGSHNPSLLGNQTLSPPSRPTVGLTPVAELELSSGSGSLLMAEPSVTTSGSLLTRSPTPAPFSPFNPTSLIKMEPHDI
# Method in brief: as §1
# ELK4 = molecular target: T9, ELK4 (Homo sapiens, UniProt P28324-2 1-405); details: protein: recombinant; tags: N-terminal GST; dsDNA, one strand shown
# T9 sequence: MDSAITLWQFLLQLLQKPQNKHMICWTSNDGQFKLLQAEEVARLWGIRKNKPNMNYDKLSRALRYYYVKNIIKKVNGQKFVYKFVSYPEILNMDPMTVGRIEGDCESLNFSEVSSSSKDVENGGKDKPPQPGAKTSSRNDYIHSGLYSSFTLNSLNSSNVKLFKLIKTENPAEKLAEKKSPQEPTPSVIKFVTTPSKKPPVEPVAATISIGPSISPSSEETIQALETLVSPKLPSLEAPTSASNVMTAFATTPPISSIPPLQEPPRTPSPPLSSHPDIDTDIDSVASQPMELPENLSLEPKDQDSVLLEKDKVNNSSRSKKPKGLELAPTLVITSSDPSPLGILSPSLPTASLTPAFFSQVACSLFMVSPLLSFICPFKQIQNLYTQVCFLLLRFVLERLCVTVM
# Method in brief: as §1
# ETV2 = molecular target: T10, ETV2 (Homo sapiens, UniProt O00321 1-342); details: protein: recombinant; tags: N-terminal GST; dsDNA, one strand shown
# T10 sequence: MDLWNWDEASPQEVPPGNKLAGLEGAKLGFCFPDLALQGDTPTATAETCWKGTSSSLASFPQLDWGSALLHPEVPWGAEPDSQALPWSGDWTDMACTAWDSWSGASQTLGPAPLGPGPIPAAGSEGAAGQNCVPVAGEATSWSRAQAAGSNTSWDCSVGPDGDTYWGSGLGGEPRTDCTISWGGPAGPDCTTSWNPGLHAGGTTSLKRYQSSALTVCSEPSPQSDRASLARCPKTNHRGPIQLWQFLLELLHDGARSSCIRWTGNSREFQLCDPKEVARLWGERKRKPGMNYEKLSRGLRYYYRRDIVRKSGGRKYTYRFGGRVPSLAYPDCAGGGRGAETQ
# Method in brief: as §1
# ELF3 = molecular target: T11, ELF3 (Homo sapiens, UniProt P78545 1-371); details: protein: recombinant; tags: N-terminal GST; dsDNA, one strand shown
# T11 sequence: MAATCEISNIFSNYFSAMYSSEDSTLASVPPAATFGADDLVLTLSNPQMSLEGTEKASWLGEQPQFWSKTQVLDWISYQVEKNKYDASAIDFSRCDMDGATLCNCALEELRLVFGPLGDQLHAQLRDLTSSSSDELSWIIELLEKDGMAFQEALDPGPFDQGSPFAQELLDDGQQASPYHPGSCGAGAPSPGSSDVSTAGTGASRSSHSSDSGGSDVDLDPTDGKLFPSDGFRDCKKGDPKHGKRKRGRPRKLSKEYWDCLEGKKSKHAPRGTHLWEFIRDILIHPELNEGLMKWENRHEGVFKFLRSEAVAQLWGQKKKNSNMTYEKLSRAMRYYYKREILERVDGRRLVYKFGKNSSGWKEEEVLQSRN
# Method in brief: as §1
# CRX = CRX (Homo sapiens, UniProt O43186 1-299); details: protein: recombinant; tags: N-terminal GST; dsDNA, one strand shown
# Sequence of CRX (O43186 whole entry): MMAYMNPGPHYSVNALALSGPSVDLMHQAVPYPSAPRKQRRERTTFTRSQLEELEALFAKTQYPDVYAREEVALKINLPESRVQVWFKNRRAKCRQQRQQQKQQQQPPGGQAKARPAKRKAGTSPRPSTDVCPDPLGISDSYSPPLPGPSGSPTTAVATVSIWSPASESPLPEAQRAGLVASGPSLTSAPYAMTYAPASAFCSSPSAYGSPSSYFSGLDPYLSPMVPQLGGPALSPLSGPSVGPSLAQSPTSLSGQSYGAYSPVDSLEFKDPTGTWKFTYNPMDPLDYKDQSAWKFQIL
# Method in brief: as §1
# ETV1 = ETV1 (Homo sapiens, UniProt P50549 1-477); details: protein: recombinant; tags: N-terminal GST; dsDNA, one strand shown
# Sequence of ETV1 (P50549 whole entry): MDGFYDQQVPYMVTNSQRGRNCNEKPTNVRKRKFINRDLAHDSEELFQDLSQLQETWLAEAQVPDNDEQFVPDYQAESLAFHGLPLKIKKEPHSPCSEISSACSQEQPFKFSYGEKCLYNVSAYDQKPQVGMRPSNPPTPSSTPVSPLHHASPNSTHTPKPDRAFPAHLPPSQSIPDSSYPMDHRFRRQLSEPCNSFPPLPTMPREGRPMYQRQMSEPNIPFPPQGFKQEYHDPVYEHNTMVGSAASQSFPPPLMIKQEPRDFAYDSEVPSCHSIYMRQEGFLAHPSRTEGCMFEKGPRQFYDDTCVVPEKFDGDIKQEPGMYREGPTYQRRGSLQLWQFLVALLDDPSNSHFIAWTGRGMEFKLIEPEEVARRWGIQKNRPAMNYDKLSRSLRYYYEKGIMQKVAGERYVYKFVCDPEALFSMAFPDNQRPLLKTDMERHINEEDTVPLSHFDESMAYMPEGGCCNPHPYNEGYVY
# Method in brief: as §1
sequence,measurement,setting,value
CTCTGA,binding signal,FLI1,"1.18 fold enrichment (6-mer frequency, TF over GST control)"
same,binding signal,ELK1,"1.32 fold enrichment (6-mer frequency, TF over GST control)"
same,binding signal,GABPA,"1.22 fold enrichment (6-mer frequency, TF over GST control)"
same,binding signal,ERG,"1.21 fold enrichment (6-mer frequency, TF over GST control)"
same,binding signal,ELF1,"1.25 fold enrichment (6-mer frequency, TF over GST control)"
same,binding signal,EHF,"1.3 fold enrichment (6-mer frequency, TF over GST control)"
same,binding signal,SPI1,"1.17 fold enrichment (6-mer frequency, TF over GST control)"
same,binding signal,SPIB,"1.31 fold enrichment (6-mer frequency, TF over GST control)"
same,binding signal,ELK3,"1.12 fold enrichment (6-mer frequency, TF over GST control)"
same,binding signal,FEV,"1.23 fold enrichment (6-mer frequency, TF over GST control)"
same,binding signal,ETV5,"1.15 fold enrichment (6-mer frequency, TF over GST control)"
same,binding signal,HSF1,"1.06 fold enrichment (6-mer frequency, TF over GST control)"
same,binding signal,SPIC,"1.24 fold enrichment (6-mer frequency, TF over GST control)"
same,binding signal,ELF4,"1.23 fold enrichment (6-mer frequency, TF over GST control)"
same,binding signal,ELK4,"1.15 fold enrichment (6-mer frequency, TF over GST control)"
same,binding signal,ETV2,"1.12 fold enrichment (6-mer frequency, TF over GST control)"
same,binding signal,ELF3,"1.09 fold enrichment (6-mer frequency, TF over GST control)"
same,binding signal,CRX,"1.08 fold enrichment (6-mer frequency, TF over GST control)"
same,binding signal,ETV1,"1.3 fold enrichment (6-mer frequency, TF over GST control)"
